# Bioassay records from PubChem.
# The entries come from a sample that favours hits as a whole.
# PI4K2A block: PI4K2A (human) kinase inhibition | purified PI4K2A, ADP-Glo luminescence, 1 h; stronger effect = lower value | Q9BTU6 | activity change, negative = inhibition, % at 76.9 µM | 420,000 tested, 0.13% active; in the data active = activity change below about -50%; inconclusive = mostly about -30% to -49%
#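 Compounds are screened against recombinant PI4K2A using PI as substrate and ATP, the latter dispensed at 300 microM. Reactions run one hour at ambient temperature before ADP-Glo detection; full inhibition defined by wells lacking enzyme.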
# PI5P4Ka inh: inhibitors of human PI5P4K alpha; P48426; PI5P4Kalpha enzyme, ADP-Glo luminescence, 60 min; stronger effect = lower value; max response, %; 330,000 tested, 1.2% active; AID 652105; active = max response of -50% or lower; inconclusive = between -30% and -50%; inactive = -30% or higher; note: value at the top dose of about 77 µM
# Target sequence (P48426 whole entry, looked up): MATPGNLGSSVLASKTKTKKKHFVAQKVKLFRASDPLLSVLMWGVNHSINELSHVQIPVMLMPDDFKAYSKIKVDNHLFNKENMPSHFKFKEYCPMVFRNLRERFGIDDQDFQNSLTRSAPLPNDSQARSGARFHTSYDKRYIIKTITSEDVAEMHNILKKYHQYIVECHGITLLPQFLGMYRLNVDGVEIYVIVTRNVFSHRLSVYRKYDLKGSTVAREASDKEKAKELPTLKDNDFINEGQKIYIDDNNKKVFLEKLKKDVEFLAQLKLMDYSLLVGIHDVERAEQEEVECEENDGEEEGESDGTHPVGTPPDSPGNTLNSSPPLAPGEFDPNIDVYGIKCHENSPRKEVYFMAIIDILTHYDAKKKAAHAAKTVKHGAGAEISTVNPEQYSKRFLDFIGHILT
#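 PI5P4Kalpha ADP-Glo assay; 5 microM ATP final; 60 min RT reaction; HEPES pH 7.4/EGTA/CHAPS, 5% DMSO; controls lacking substrate or enzyme; luminescent end-point.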
# Pin1 inhibitor: blocks the human prolyl isomerase Pin1; Q13526; Pin1 FP peptide displacement, HiFluor488, 10 min; Potency, µM (top dose mostly 115 µM), most hits filed as inhibitors; 390,000 tested, 0.009% active; AID 504891; active = well fitted inhibition curve with a large enough effect in the polarisation, with a control signal flat, not every such curve was filed as active; inconclusive = small, poorly fitted or top-dose-only effect, or effect the other way, or a change in a side signal; inactive = no such curve, though single readings can be large or run the other way; the % refers to the polarisation
# Target sequence (Q13526 whole entry, looked up): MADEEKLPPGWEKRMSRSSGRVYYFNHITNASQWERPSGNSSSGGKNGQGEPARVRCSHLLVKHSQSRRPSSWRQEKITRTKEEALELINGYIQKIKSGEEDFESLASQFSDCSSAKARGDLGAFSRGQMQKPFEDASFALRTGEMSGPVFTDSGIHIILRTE
# PGK inhibitor: T. brucei PGK inhibition; Potency, µM (top dose mostly 57.5 µM), hits mostly inhibitors; P07378; AID 602233; 380,000 tested, 0.043% active; PGK/GAPDH coupled, Kinase-Glo luminescence, 60 min; note: nearly all actives have a fitted effect of over 60% in size
#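 Recombinant glycosomal PGK reaction used 1,3-bisphosphoglycerate generated in-well by GAPDH (100nM final) in 100mM TEA pH 7.6, 5mM MgCl2, 0.01% Tween-20. After 60 minutes at room temperature, ATP was read by Kinase-Glo Plus luminescence end-point.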
# Tb PFK inh: blocks T. brucei phosphofructokinase; O15648; T. brucei PFK, ADP-Glo luminescence; Potency, µM (doses to about 57.5 µM), most hits filed as inhibitors; 330,000 tested, 0.17% active; AID 485367; note: nearly all actives have a fitted effect of over 60% in size
#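 1.25 nM PFK with 0.5 mM F6P and 0.1 mM ATP in 0.1 M TEA pH 8.0, 5 mM MgCl2, incubated 45 min at room temperature; ADP measured by ADP-Glo luminescence; compounds titrated up to 57 uM.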
# Numbers stand for hits; . = inactive; ? = inconclusive; / = not tested or not shown. Unless noted, calls come from the whole dose curve; as a rule, active = well fitted curve in the direction sought with a large enough effect; inconclusive = small, poorly fitted or top-dose-only effect, or another doubt; inactive = no such curve, though single readings can be large; an effect the other way counts as inactive or inconclusive.
SMILES,PI4K2A block,PI5P4Ka inh,Pin1 inhibitor,PGK inhibitor,Tb PFK inh
Cc1ccc(-c2nn(-c3ccccc3)cc2C=C2SC(=S)N(CCS(=O)(=O)O)C2=O)cc1,.,-89,/,/,/
COc1cc(SC)ccc1C(=O)Nc1nc2ccccc2[nH]1,-74,?,.,?,.
CC(=O)c1c(C(C)=O)c(C)n(-c2ccc(C(=O)O)cc2)c1C,.,.,.,.,.
COc1ccc(/C=N\NC(=O)c2cc(O)c(O)c(O)c2)cc1COc1ccc(C(=O)OCC(C)C)cc1,.,-71.8,?,.,.
Cc1cccc(C)c1OCc1cc(C(=O)N2CCCCCCC2)no1,.,.,.,.,.
CCOc1cc(/C=C(\C#N)C(=O)Nc2ccccn2)ccc1O,.,.,.,.,.
O=C(O)CN1C(=O)/C(=C\c2cc(Br)ccc2OCc2ccc([N+](=O)[O-])cc2)SC1=S,.,-71.0,/,?,?
NC(=O)C1CCN(CC(=O)Nc2ccc(S(=O)(=O)N3CCOCC3)cc2)CC1,.,.,.,.,.
Cc1c2c(=O)n(-c3nc4ccccc4s3)nc-2cc(O)n1Cc1ccccc1,.,-78.5,?,.,.
c1cc2cc(CNc3nc(NCC4CC4)nc4ccsc34)ccc2o1,.,?,/,/,/
CC1(C(=O)NS(=O)(=O)C2CC2)CCN(C(=O)c2cccc(OC(F)(F)F)c2)C1 (stereo unspecified),.,.,/,/,/
c1ccc2sc(SN3CCOCC3)nc2c1,.,-76.3,.,.,.
CCc1ccc2nc(N3C(=O)C(O)=C(C(=O)c4ccco4)C3c3cccs3)sc2c1 (stereo unspecified),.,-59,.,.,.
O=c1oc2c(O)c(O)cc3c(=O)oc4c(O)c(O)cc1c4c23,.,-99.9,?,0.891µM,?
Cc1ccsc1C(=O)OCC(=O)N(C)c1c(N)n(Cc2ccccc2)c(=O)[nH]c1=O,.,.,.,.,.
O=C(N/N=C/c1c[nH]c2ccccc12)c1cc(Cl)ccc1O,.,-55,.,.,?
CCN(CC)c1ccc(C(=C2C=CC(=[N+](CC)CC)C=C2)c2ccc(N(CC)CC)cc2)cc1,-70.7,-72.9,.,?,/
O=C(Nc1ccc(F)cc1)Nc1ccccc1F,.,.,.,.,.
O=C(COC(=O)c1cccc(S(=O)(=O)N2CCOCC2)c1)NCc1ccc2c(c1)OCO2,.,.,.,.,.
Nc1ccc(N)c(C(=O)O)c1,-66.0,-90.8,?,?,?
O=C1C(=Cc2cn(-c3ccccc3)nc2-c2ccc(OCc3ccccc3)cc2)SC(=S)N1CCS(=O)(=O)O,.,-65,/,/,/
O=c1[nH]n2cc(-n3cc([N+](=O)[O-])cn3)cnc2c1Br,.,.,.,.,.
C/C(CCC(=O)O)=N/Nc1ccc([N+](=O)[O-])cc1[N+](=O)[O-],.,.,.,.,.
CC(C)CC1=C/C(=C/c2ccc(-c3ccccc3)o2)C(=O)O1,.,-68.0,?,.,.
O=C(CNC(=O)c1ccc(F)cc1)N/N=C/c1ccc(O)c([N+](=O)[O-])c1,.,-65,.,.,.
SMILES,PI4K2A block,PI5P4Ka inh,Pin1 inhibitor,PGK inhibitor,Tb PFK inh
CCc1ccc(-c2csc3ncn(CC(=O)NCc4ccco4)c(=O)c23)cc1,.,.,.,.,.
COc1cc(/C=C(\C#N)C(=O)Nc2ccc3c(c2)OCCO3)ccc1O,.,-56,.,.,.
CC(C)(C)c1ccc(O)c(O)c1,.,-88,.,.,?
O=C(O)c1cc(O)c2c(c1)C(=O)c1cc(O)cc(O)c1C2=O,.,-86.1,?,?,.
O=[N+]([O-])c1cccc(-c2ccc(/C=N/NC(=S)Nc3ccccc3)o2)c1,.,.,.,.,.
Cc1ccc(C)n1-c1ccc(C(=O)O)cc1,/,/,/,/,10.7µM
O=C(N/N=C\c1c(O)ccc2ccccc12)c1ccc(O)cc1,.,?,.,.,.
Clc1ccccc1-c1nnc2sc(-c3ccco3)nn12,.,.,.,.,.
O=C1CC(c2ccc(F)cc2)Cc2nc(N3CCOCC3)ncc21 (stereo unspecified),.,.,.,.,.
Cc1nn(CC(O)CN2c3ccccc3Sc3ccccc32)c(C)c1Br (stereo unspecified),.,.,.,.,.
Cc1cccc(N2C(N)=NC(N)=NC23CCCCC3)c1,.,-62.7,.,.,.
CCOc1ccc(NC(=O)c2sc(NC(C)=O)c(C(=O)OC)c2C)cc1,.,.,.,.,.
Cc1cc2nc(-c3ccc[nH]c3=O)n(Cc3ccc(F)cc3)c2cc1C,.,.,.,.,.
NC(=S)N/N=C/c1ccc(-c2ccc(Cl)c(Cl)c2)o1,.,.,.,.,.
Cc1nnc(N=c2ssnc2Cl)o1,.,-100.7,.,.,?
Cc1cnc(C(=O)OCC(=O)c2ccccc2)cn1,.,.,.,.,.
O=C(Nn1c(-c2ccc(Br)cc2)nc2ccccc2c1=O)c1cccnc1,.,-56.2,.,.,.
CCc1sc(/C=C(/C#N)C(N)=S)cc1[N+](=O)[O-],.,-83.3,.,.,.
O=C(CSc1nccc(=O)[nH]1)N1N=C2/C(=C/c3ccco3)CCCC2C1c1ccco1 (stereo unspecified),.,-58,.,.,.
O=C(Nc1ccc(S(=O)(=O)N(Cc2ccccc2)c2ccccc2)cc1)c1ccccc1F,.,/,.,.,/
COc1ccc(NC(=O)c2cc(-c3ccc(C)cc3)on2)cc1OC,.,.,.,.,.
N#CC(C#N)=C1C=C2C=C(N3CCCCC3)CCC2CC1 (stereo unspecified),.,.,?,.,.
c1ccn(-c2ccc(-c3noc(CCc4ccncc4)n3)cc2)c1,.,/,/,/,/
O=[N+]([O-])c1ccc2c(c1N1CCCCC1)=NC1(CCCCC1)[N+]=2[O-],.,-52.7,.,.,.
CCN(CC)CCCNc1ccc2ncn3c4ccc(O)cc4c(=O)c1c23,-50.4,.,/,.,/
SMILES,PI4K2A block,PI5P4Ka inh,Pin1 inhibitor,PGK inhibitor,Tb PFK inh
O=C(c1ccco1)N1CCN(C(=O)c2cc(-c3ccccn3)nc3ccc(Cl)cc23)CC1,.,-59.3,.,.,.
c1ccc(CC2CCN(c3ncnc4sccc34)CC2)cc1,.,.,.,.,.
c1ccc2sc(-c3ccc4c(c3)OCO4)nc2c1,-67.6,.,?,?,.
CCOc1cc2c(c3c1C(c1ccccc1)N(S(=O)(=O)c1ccc(C)cc1)C3)C(=O)C=CC2=O (stereo unspecified),.,-84.7,/,/,/
COc1ccc(CCN(Cc2cccs2)S(=O)(=O)c2ccc(S(=O)(=O)N3CCCCCC3)cc2)cc1OC,.,.,.,.,.
O=C(CNC(=O)c1ccco1)N/N=C/c1ccc(O)c([N+](=O)[O-])c1,.,.,.,.,.
O=[N+]([O-])c1ccc(/C=N/NC(=S)Nc2ccccc2)o1,.,-60.1,.,.,?
COc1cc(/C=N/NC(=O)c2cc(O)cc(O)c2)ccc1OC(=O)c1ccccc1,.,-91.7,?,12.6µM,.
Clc1ccc(Cn2c(/C=C/c3ccco3)nc3ccccc32)cc1,.,-78.5,.,.,.
